# A number with no mark means an inactive call. Activity calls are given as the source filed them.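 Rule for the calls, unless noted: active = fluorescence slope higher than the sample average by over 3 SD (cut at about -0.22 in these data, passing the limit was not always enough); inactive = the rest.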
# Molecular target: Voltage-gated potassium channel subunit beta-2 (Rattus norvegicus) (UniProt P62483)
# Assay: KvBeta enzyme negative modulators, primary screen, biochemical, NADPH fluorescence (AID 622);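 note: slope of raw intensity against log time taken from 70 to 1610 s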
# Details: recombinant KvBeta, 4-cyanobenzaldehyde reduction, at 10 µM, hits give high values
# Chain of Voltage-gated potassium channel subunit beta-2 (Rattus norvegicus) (P62483 whole entry, looked up): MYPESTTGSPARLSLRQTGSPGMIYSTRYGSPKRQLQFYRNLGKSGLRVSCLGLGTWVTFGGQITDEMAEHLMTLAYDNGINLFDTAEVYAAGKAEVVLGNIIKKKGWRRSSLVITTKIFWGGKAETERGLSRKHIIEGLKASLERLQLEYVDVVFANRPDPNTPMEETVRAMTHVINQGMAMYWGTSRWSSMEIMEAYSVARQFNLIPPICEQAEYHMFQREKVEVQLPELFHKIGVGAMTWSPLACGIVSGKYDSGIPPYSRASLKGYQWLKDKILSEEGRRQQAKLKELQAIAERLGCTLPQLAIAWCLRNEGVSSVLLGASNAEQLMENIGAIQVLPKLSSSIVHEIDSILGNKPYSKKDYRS
row,Compound,fluorescence slope
1,COc1ccc2c(c1)C(=O)N(c1ccccc1OC)C(=O)C2,-0.401
2,CCC(C)(C)n1nnnc1C(c1cc2cc(OC)ccc2[nH]c1=O)N1CCc2ccccc21 (stereo not given),-0.592
3,Cc1cc(C)cc(-n2nnc(C(=O)NCc3ccc4c(c3)OCO4)c2N)c1,-0.572
4,c1ccc(-c2cc(N3CCCCC3)ncn2)cc1,-0.485
5,Cn1c(=O)[nH]c(=O)c2c1nc(N1CCNCC1)n2CCOc1ccccc1,-0.513
6,O=c1c[n+]([O-])c2ccccc2n1OCc1c(F)cccc1F,-0.425
7,CCC(C)(C(=O)NC1CCCC1)N(C(=O)c1cnccn1)c1c(C)n(C)n(-c2ccccc2)c1=O (stereo not given),-0.471
8,COCCOC(=O)c1[nH]c2c(c1C)C(=O)CC(c1ccco1)C2 (stereo not given),-0.568
9,O=C(O)c1ccccc1S(=O)(=O)NCC(O)COc1ccc(Br)cc1 (stereo not given),-0.39
10,COc1cc(C)c(N)cc1C(C)C,-0.589
11,Cc1ccc(-c2cc3nc4c(c(=O)n3[nH]2)CCCC4)cc1,-0.454
12,CCCN1CCN(CCCNC(=O)Cn2ncc3c4ccccc4n(C)c3c2=O)CC1,-0.615
13,Cc1nn(-c2ccc(F)cc2)c2c1cc(C#N)c1nc3ccccc3n12,-0.000912 (active)
14,C=CCOC(=O)C1=C(C)OC(N)=C(C#N)C1c1ccc2c(c1)OCO2 (stereo not given),-0.602
15,Cn1c(=O)c2c(nc(Br)n2CCSc2nnnn2-c2ccccc2)n(C)c1=O,-0.36
16,O=C(NC1CC1)C1CCN(c2ccc(S(=O)(=O)N3CCOCC3)cc2)CC1,-0.476
17,CCOc1ccc(C2C(C#N)=C(N)Oc3cc(C)n(Cc4ccco4)c(=O)c32)cc1OC (stereo not given),-0.491
18,COc1ccc(C2CC(c3ccc(Cl)cc3Cl)n3nc(N)nc3N2)cc1 (stereo not given),-0.592
19,CCn1c(C(=O)N2CCC(C(=O)NCc3ccc4c(c3)OCO4)CC2)cc2sccc21,-0.508
20,O=C(Nc1cccc(O)c1)c1ccccc1,-0.521

row,Compound,fluorescence slope
1,CCCCN(C)CCCNC(=O)CC1Oc2ccccc2NC1=O (stereo not given),-0.493
2,Cc1ccc(-c2ccc(=O)n(CCC(=O)NCCN3CCCCC3C)n2)cc1 (stereo not given),-0.442
3,O=C(NCc1nc2ccccc2[nH]1)c1ccc(Cl)c(S(=O)(=O)N2CCCC2)c1,-0.531
4,CCn1c(=O)c(C(=O)NCCc2ccccc2)c(O)c2ccccc21,-0.302
5,c1cn(CC2(Cn3ccnc3)COC2)cn1,-0.614
6,COc1ccc(Br)cc1S(=O)(=O)N1CC(C)OC(C)C1 (stereo not given),-0.429
7,COc1ccc(CN2C(=O)[C@@H]3C(c4ccc(F)cc4)=NO[C@@H]3C2=O)cc1,-0.302
8,O=C(Cn1cnc2c(nnn2Cc2ccccc2)c1=O)c1ccc(Cl)cc1,-0.591
9,O=C(CN1C(=O)COc2ccccc21)N(Cc1cccnc1)Cc1ccccc1F,-0.324
10,CN(Cc1ccccc1)c1nc2c(c(=O)[nH]c(=O)n2C)n1Cc1ccccc1Cl,-0.6
11,CCCS(=O)(=O)Nc1c(C(=O)O)[nH]c2ccccc12,-0.415
12,Cc1oc2c(CN3CCOCC3)c(O)ccc2c(=O)c1-c1ccc(Br)cc1,-0.0886 (active)
13,CCOC(=O)CSc1nc2sc(C)c(C)c2c(=O)n1C,-0.36
14,CSc1nc(N)nc(SCCS(=O)(=O)c2ccc(Cl)cc2)c1C#N,-0.442
15,COc1ccc(OC)c(NC(=O)C2C3CC4OC(=O)C2C4C3)c1 (stereo not given),-0.322
16,CCn1c2ccccc2c2cc(Nc3cc(C)nc4ncnn34)ccc21,-0.527
17,CC(C)CSc1nc2ccccc2n1CC(N)=O,-0.362
18,COc1cccc(-c2cc(C(=O)N3CCc4ccccc4C3)no2)c1,-0.445
19,Cc1ccc(CCNC(=O)C2CCC(=O)N2C2CCCC2)cc1 (stereo not given),-0.493
20,CCOn1c(=O)c(=O)n(OCc2ccccc2)c2ccccc21,-0.345

# Molecular target: Voltage-gated potassium channel subunit beta-2 (Rattus norvegicus) (UniProt P62483)
# Assay: KvBeta positive modulators, primary screen, biochemical, NADPH fluorescence (AID 623;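 active = NADPH fluorescence slope more negative than the mean of all samples by about 3 SD, 99.7% confidence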;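 note: fluorescence intensity change per second fitted from 20 to 320 s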)
# Details: Recombinant KvBeta, NADPH fluorescence decrease slope, 10 min; at 10 µM; hits give low values
row,Compound,NADPH fluorescence slope
1,COc1ccc2c(c1)C(=O)N(c1ccccc1OC)C(=O)C2,-3.7e-05
2,CCC(C)(C)n1nnnc1C(c1cc2cc(OC)ccc2[nH]c1=O)N1CCc2ccccc21 (stereo not given),-4.5e-05
3,Cc1cc(C)cc(-n2nnc(C(=O)NCc3ccc4c(c3)OCO4)c2N)c1,2.9e-05
4,c1ccc(-c2cc(N3CCCCC3)ncn2)cc1,-4.6e-05
5,Cn1c(=O)[nH]c(=O)c2c1nc(N1CCNCC1)n2CCOc1ccccc1,4.4e-05
6,O=c1c[n+]([O-])c2ccccc2n1OCc1c(F)cccc1F,-2.4e-05
7,CCC(C)(C(=O)NC1CCCC1)N(C(=O)c1cnccn1)c1c(C)n(C)n(-c2ccccc2)c1=O (stereo not given),-0.000132
8,COCCOC(=O)c1[nH]c2c(c1C)C(=O)CC(c1ccco1)C2 (stereo not given),-6.8e-06
9,O=C(O)c1ccccc1S(=O)(=O)NCC(O)COc1ccc(Br)cc1 (stereo not given),2.1e-05
10,COc1cc(C)c(N)cc1C(C)C,-1.8e-05
11,Cc1ccc(-c2cc3nc4c(c(=O)n3[nH]2)CCCC4)cc1,1.7e-05
12,CCCN1CCN(CCCNC(=O)Cn2ncc3c4ccccc4n(C)c3c2=O)CC1,2.2e-07
13,Cc1nn(-c2ccc(F)cc2)c2c1cc(C#N)c1nc3ccccc3n12,1.1e-05
14,C=CCOC(=O)C1=C(C)OC(N)=C(C#N)C1c1ccc2c(c1)OCO2 (stereo not given),-3.1e-05
15,Cn1c(=O)c2c(nc(Br)n2CCSc2nnnn2-c2ccccc2)n(C)c1=O,-4.2e-05
16,O=C(NC1CC1)C1CCN(c2ccc(S(=O)(=O)N3CCOCC3)cc2)CC1,-5e-06
17,CCOc1ccc(C2C(C#N)=C(N)Oc3cc(C)n(Cc4ccco4)c(=O)c32)cc1OC (stereo not given),-2e-05
18,COc1ccc(C2CC(c3ccc(Cl)cc3Cl)n3nc(N)nc3N2)cc1 (stereo not given),-5.5e-05
19,CCn1c(C(=O)N2CCC(C(=O)NCc3ccc4c(c3)OCO4)CC2)cc2sccc21,-5.3e-05
20,O=C(Nc1cccc(O)c1)c1ccccc1,5e-06

row,Compound,NADPH fluorescence slope
1,CCCCN(C)CCCNC(=O)CC1Oc2ccccc2NC1=O (stereo not given),1.6e-05
2,Cc1ccc(-c2ccc(=O)n(CCC(=O)NCCN3CCCCC3C)n2)cc1 (stereo not given),-2.5e-05
3,O=C(NCc1nc2ccccc2[nH]1)c1ccc(Cl)c(S(=O)(=O)N2CCCC2)c1,2.5e-05
4,CCn1c(=O)c(C(=O)NCCc2ccccc2)c(O)c2ccccc21,-2.8e-06
5,c1cn(CC2(Cn3ccnc3)COC2)cn1,-1.1e-05
6,COc1ccc(Br)cc1S(=O)(=O)N1CC(C)OC(C)C1 (stereo not given),3.8e-05
7,COc1ccc(CN2C(=O)[C@@H]3C(c4ccc(F)cc4)=NO[C@@H]3C2=O)cc1,-5.3e-05
8,O=C(Cn1cnc2c(nnn2Cc2ccccc2)c1=O)c1ccc(Cl)cc1,-4.2e-06
9,O=C(CN1C(=O)COc2ccccc21)N(Cc1cccnc1)Cc1ccccc1F,-5.8e-05
10,CN(Cc1ccccc1)c1nc2c(c(=O)[nH]c(=O)n2C)n1Cc1ccccc1Cl,-2.7e-05
11,CCCS(=O)(=O)Nc1c(C(=O)O)[nH]c2ccccc12,-3.3e-05
12,Cc1oc2c(CN3CCOCC3)c(O)ccc2c(=O)c1-c1ccc(Br)cc1,3.7e-06
13,CCOC(=O)CSc1nc2sc(C)c(C)c2c(=O)n1C,1.9e-05
14,CSc1nc(N)nc(SCCS(=O)(=O)c2ccc(Cl)cc2)c1C#N,-2.1e-05
15,COc1ccc(OC)c(NC(=O)C2C3CC4OC(=O)C2C4C3)c1 (stereo not given),-5.4e-05
16,CCn1c2ccccc2c2cc(Nc3cc(C)nc4ncnn34)ccc21,7.4e-07
17,CC(C)CSc1nc2ccccc2n1CC(N)=O,-4.7e-05
18,COc1cccc(-c2cc(C(=O)N3CCc4ccccc4C3)no2)c1,7.7e-06
19,Cc1ccc(CCNC(=O)C2CCC(=O)N2C2CCCC2)cc1 (stereo not given),-4.7e-05
20,CCOn1c(=O)c(=O)n(OCc2ccccc2)c2ccccc21,-5.2e-05

# Reference: PubChem BioAssay
